# Coupling enz: counter-screen for Giardia aldolase inhibitors: coupling enzyme system | coupling enzyme system counterscreen, AmpLite Red fluorescence | activity change, negative = inhibition, % at 58.2 µM, hits read low | 0.67% of 290,000 active; in the data active means activity change below about -30%
#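 Coupling enzymes only (glyceraldehyde-3-phosphate) + compound, at 57.5 uM final, 10 min RT; add substrate/coupling/AmpLite Red mix, 20 min RT; fluorescence ex 525/em 598 nm. Actives flag coupling-system interference.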
# RORgamma inh: ROR gamma (mouse) transcription inhibition; Drosophila S2 Gal4-RORgamma UAS-luciferase reporter, 20 h; Potency, µM (titrated, usually from 53.6 µM), inactives show at the top dose activity change, negative = inhibition, hits mostly inhibitors; 5.4% of 310,000 active; P51450; AID 2551; further: potency means the concentration at half of the fitted maximal effect; nearly all actives have a fitted effect of over 60% in size
#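 Schneider cells (Drosophila), stable Gal4 DBD–ROR gamma + UAS-luc; 1 hr cmpd preincubation; Cu2+ induction 700 uM final; 20 hr ambient; luminescence.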
# TSHR antag: human thyrotropin receptor antagonism. P16473. TSHR-expressing cells, TSH-stimulated cAMP HTRF, 2 h; stronger effect = lower value. activity change, negative = inhibition, % at 11.5 µM. 0.2% of 330,000 active;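 active means activity change below a set negative limit, meaning inhibition stronger than a set level, cut at about -70% in these data; inconclusive means activity change between two set negative limits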
# Target sequence (P16473 whole entry, looked up): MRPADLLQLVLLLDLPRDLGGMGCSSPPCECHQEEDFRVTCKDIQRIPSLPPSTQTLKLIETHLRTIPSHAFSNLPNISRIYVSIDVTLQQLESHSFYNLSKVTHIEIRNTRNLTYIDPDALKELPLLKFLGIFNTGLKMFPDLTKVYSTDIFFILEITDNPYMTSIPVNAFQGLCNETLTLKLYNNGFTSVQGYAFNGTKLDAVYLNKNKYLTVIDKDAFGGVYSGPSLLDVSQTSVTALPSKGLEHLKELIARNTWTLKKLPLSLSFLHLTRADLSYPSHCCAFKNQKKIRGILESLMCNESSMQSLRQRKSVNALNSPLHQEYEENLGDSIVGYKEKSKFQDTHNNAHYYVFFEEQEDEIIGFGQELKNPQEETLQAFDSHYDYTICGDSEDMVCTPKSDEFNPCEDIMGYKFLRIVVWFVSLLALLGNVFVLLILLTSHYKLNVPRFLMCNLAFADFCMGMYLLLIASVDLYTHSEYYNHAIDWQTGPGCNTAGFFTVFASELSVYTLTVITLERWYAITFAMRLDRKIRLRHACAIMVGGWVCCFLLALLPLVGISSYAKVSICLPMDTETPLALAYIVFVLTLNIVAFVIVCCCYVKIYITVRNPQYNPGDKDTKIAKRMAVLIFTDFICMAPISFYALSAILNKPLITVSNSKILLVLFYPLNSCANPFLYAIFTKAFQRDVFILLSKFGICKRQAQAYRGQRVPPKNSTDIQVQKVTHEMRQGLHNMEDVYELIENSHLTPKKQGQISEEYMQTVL
#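 TSHR-expressing cells were treated with compounds, then stimulated with TSH at EC80 (4nM final) for 2 hours at 37 deg C. Cellular cAMP was measured by HTRF competition between lysate cAMP and cAMP-d2 for a cryptate-labelled anti-cAMP antibody.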
# VP16 counter: Gal4-VP16 reporter inhibition counter-screen | Drosophila S2 Gal4-VP16 UAS-luciferase, luminescence, 20 h | Potency, µM (top dose mostly 53.6 µM), for inactives: top-dose activity, negative = inhibition, most hits filed as inhibitors | 3.5% of 310,000 active;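 further: Gal4-VP16 expression switched on by copper sulfate through the metallothionein promoter; potency means the concentration at half of the fitted maximal effect; nearly all actives have a fitted effect of over 50% in size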
# ELG1 DNA repair: blocks ELG1-dependent DNA repair in HEK293T cells | HEK293T ELG1-luciferase reporter, luminescence, 16 h; DNA damage induced by 5-fluorouridine | Potency, µM (highest dose often 46.1 µM), inactives show at the top dose activity change, negative = inhibition, hits mostly inhibitors | 2.3% of 330,000 active; further: potency means the concentration at half of the fitted maximal effect; nearly all actives have a fitted effect of over 55% in size
#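 Luminescence from the luciferase reporter, measured 30 min after ONE-Glo reagent at room temperature, was the read-out. Beforehand, 2,000 cells per well were exposed for 16 hr at 37 °C to 5-fluorouridine together with compound or vehicle.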
# Starred values were filed as active, the others as inactive; ? = inconclusive; . = no result shown; [ ] = remark or other dose. This is a sample that favours compounds with a hit; in the whole collection about 8% have one here. Unless noted, the call rests on the fitted dose curve; in most records, active means well fitted curve in the direction sought with a large enough effect; inconclusive means small, poorly fitted or top-dose-only effect, or another doubt; inactive means no such curve, though single readings can be large; an effect the other way counts as inactive or inconclusive. On the % scale 0 is the no-effect control and ±100 the full control effect.
SMILES,Coupling enz,RORgamma inh,TSHR antag,VP16 counter,ELG1 DNA repair
CCN(CC)C(=O)[C@H]1CC(CC(=O)NCc2ccc(OC)c(OC)c2)C(=O)N2CCc3c([nH]c4ccc(OC)cc34)[C@]12C (stereo not given in full),.,.,-6,.,-2%
C/C(=N\NC(=O)c1ccccc1[N+](=O)[O-])c1ccc(Br)s1,1,19%,-19,-11%,-3%
O=C(O)CCc1nn2c3ccccc3nc2n(-c2ccccc2)c1=O,1,11µM*,-7,-6%,4%
FC(F)(F)c1ccccc1NC(=S)Nc1ccccc1,1,?,0,-2%,5%
O=C(NCCc1ccccc1F)C1CCC(=O)N(Cc2ccc(Cl)cc2)C1 (stereo not given),2,13%,11,0%,14%
Cc1sc(NC(=O)Cc2ccc3c(c2)OCO3)nc1-c1ccc2c(c1)CCN2C(=O)c1ccc(F)cc1,-2,1%,-13,3%,?
COc1ccc(NC(=O)/C(Cl)=C(/Cl)S(=O)Cc2ccc(Cl)cc2)cn1 (stereo not given),-1,0.79µM*,?,2.8µM*,?
C=C1CCC2C(C)(C)[C@@H](O)CC[C@@]2(C)[C@@H]1COc1ccc2ccc(=O)oc2c1 (stereo not given in full),-4,-36%,-76*,-25%,-11%
CCc1cccc(CC)c1NC(=S)NCCc1c(C)[nH]c2ccc(C)cc12,2,3.2µM*,3,5µM*,?
N#CC1=C(N)SC(N)=C(C#N)C1c1cccc(O)c1,-32*,7%,16,-14%,13%
CCC1Oc2ccc(C)cc2N(CC(=O)N2CCCC2)C1=O (stereo not given),1,-24%,8,-1%,4%
CCOc1ccc(N2C(=O)S/C(=C\c3cccn3C)C2=O)cc1,0,?,-23,-23%,?
O=C(N/N=C\c1cc(Cl)ccc1O)c1ccc(S(=O)(=O)N2CCCCC2)cc1,5,5µM*,19,3.5µM*,?
CC(NC(=O)c1ccc([N+](=O)[O-])o1)C1CC2CCC1C2 (stereo not given),.,.,-45,.,-12%
COc1ccc(COC(=O)c2ccc(C)c(S(=O)(=O)N3CCOCC3)c2)cc1F,.,.,-16,.,18µM*
CCOC(=O)C(NC(=O)Nc1ccc(O)cc1)(c1ccccc1)C(F)(F)F (stereo not given),-39*,34%,3,-1%,6%
Cc1ccc(-c2nnc(Nc3ccc4c(c3)OCO4)c3ccccc23)cc1S(=O)(=O)NCCO,0,?,4,-7%,?
CCn1c(SCC(=O)NNC(=S)Nc2ccc(C)cc2)nnc1-c1ccc(Cl)cc1,6,3.5µM*,-13,1.4µM*,2%
COc1ccc(NC(=O)COC(=O)Cc2ccccc2[N+](=O)[O-])cc1OC,0,?,0,-18%,11%
CCOc1cccc(CN2CCC(n3nccc3NC(=O)CCCc3ccccc3)CC2)c1,.,17%,27,4%,6.5µM*
CC1CCCN(C(=O)CNS(=O)(=O)c2cccs2)C1 (stereo not given),-3,37%,12,4%,?
CC(=O)NCC(=O)NC1CCCc2c1cnn2-c1ccc(C(C)(C)C)cc1 (stereo not given),1,?,0,-30%,-20%
O=C(CSc1nnc(-c2ccc3c(c2)OCO3)o1)Nc1ncc(C(F)(F)F)cc1Cl,2,4µM*,-15,?,-8%
CCn1cnc2c1c(=O)n(CC(=O)NN)c(=O)n2Cc1ccccc1,-1,2%,-4,-2%,-13%
C=CCn1c(C(CCCC)CC(O)COCCC)n[nH]c1=S (stereo not given),0,7.1µM*,-22,?,7%
SMILES,Coupling enz,RORgamma inh,TSHR antag,VP16 counter,ELG1 DNA repair
COc1cc(C(=O)Nc2ccc(NC(=O)c3cccc(Cl)c3)nc2)cc(OC)c1OC,0,13%,-3,19%,?
C/C(N)=C(/C#N)C(=O)CSc1nc(-c2ccccc2)c(-c2ccccc2)o1,1,?,-4,-15%,2%
O=[N+]([O-])c1ccc(NC(=S)N2CCc3ccccc32)cc1,.,13µM*,28,?,-16%
O=C(N/N=C/c1cc(Br)c(Br)o1)c1cccnc1,-55*,?,-5,?,-14%
Cc1ccc(NC(=O)c2ccc(NCCCN3CCOCC3)c([N+](=O)[O-])c2)cc1Cl,3,18%,1,-21%,18µM*
Cc1ccc(C(C)C)c(OCc2nn(CC(=O)c3ccc(OC(F)F)cc3)c3[n+]2CCCCC3)c1,3,20%,10,2%,?
CCOc1ccc(NC(=O)CN(C)C(=O)c2cn(-c3ccccc3)nc2-c2cccs2)cc1OCC,.,23%,-9,-7%,21µM*
COc1ccc(-c2nnc(SCC(=O)c3cc(C)n(Cc4cccs4)c3C)o2)cc1,1,-4%,-1,-3%,3%
COc1cccc(OC)c1C(=O)NC(=S)NNC(=O)[C@H]1C[C@@H]1c1ccccc1,13,4µM*,-9,-16%,?
CCC(C)(C)C1CCC(=NNc2nc3ccccc3[nH]2)CC1 (stereo not given),-3,11µM*,-11,?,10%
CC1CCCC(NC(=O)COC(=O)[C@@H](NC(=O)c2ccccc2Cl)C(C)C)C1C (stereo not given in full),.,.,.,.,10%
CCN1C(=O)/C(=C\c2cn(CCC#N)nc2-c2ccc(F)cc2)SC1=S,-12,?,0,-6%,15µM*
Cc1ccc(NC(=O)CN2C(=O)N/C(=C/c3ccc(C)o3)C2=O)cc1,-3,32%,-1,?,8%
NC(=O)NNc1ncc(C(F)(F)F)cc1Cl,2,7%,-5,-12%,-7%
O=C(NC(=S)NCc1ccccc1)c1ccccc1[N+](=O)[O-],-4,7.9µM*,-3,16µM*,2%
C=CCn1c(SCC(=O)c2[nH]c(C)c(C(=O)OCC)c2C)nc2scc(-c3ccc(OC)c(OC)c3)c2c1=O,0,10µM*,-3,10µM*,-11%
COc1cc(OC)c2c(c1)OC(=O)CC2c1ccccc1OC (stereo not given),5,-6%,.,-5%,.
CC/C=C\C/C=C\C/C=C\C/C=C\C/C=C\C/C=C\CCC(=O)NCC(=O)O,1,9%,.,-2%,.
COc1cc(/C=N/n2c(C)n[nH]c2=S)ccc1OCc1ccc(F)cc1,1,4µM*,-11,13%,?
O=C(CN1C(=O)NC2(CCCC2)C1=O)OCc1cccc(Br)c1,.,.,0,.,0%
O=C1C=C(O)c2c(O)cccc2C1=O,2,1%,13,-3%,?
Cc1cnc(NC(=O)c2c(Cl)cnn2C)s1,.,?,-8,?,29%
CCOc1cc(C2NC(=O)NC2=O)ccc1O (stereo not given),0,-13%,0,5%,-1%
Cc1cc(C)n(Cc2ccc(C(=O)N/N=C/c3ccc(-c4ccc([N+](=O)[O-])cc4)o3)o2)n1,0,8.9µM*,-24,6.3µM*,?
Cc1cc(C)n(C(=O)N(c2ccccc2)c2ccccc2)n1,0,-14%,-3,16%,-1%
C[C@@H](C(=O)NCCF)[C@H]1C[C@]1(C)[C@H](NC(=O)OCc1ccccc1)c1ccccc1,-1,7%,.,1%,.
Cc1nn(-c2ccccc2)c(Cl)c1C(=O)Nc1nnc(C2CCCCC2)s1,9,13µM*,16,?,-2%
CS(=O)(=O)c1cccc(C(=O)Nc2nnc(C3=COCCO3)o2)c1,.,.,-4,.,11%
COc1ccc(C2CC(O)(c3ccccc3)Oc3c(C)ccc(C)c32)cc1 (stereo not given),5,?,-16,13µM*,1%
